Source: PMC4336329 (PLoS ONE, 2015)
The campaign covered roughly 310,000 compounds. About 14,000 (4.5%) showed an effect of 50% or more. Effects have a minus sign here. What follows is part of a selection rich in strong results, with near analogues and random picks from the rest.

Target: human ether-à-go-go-related gene (hERG) potassium channel (human, UniProt Q12809)
Experiment: primary screen, population patch clamp on CHO cells stably expressing hERG; higher = less effect of the substance
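Also: peak tail current of the secondary pulse compared with the same well before compound.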

human ether-à-go-go-related gene (hERG) potassium channel, sequence (Q12809 whole entry, looked up): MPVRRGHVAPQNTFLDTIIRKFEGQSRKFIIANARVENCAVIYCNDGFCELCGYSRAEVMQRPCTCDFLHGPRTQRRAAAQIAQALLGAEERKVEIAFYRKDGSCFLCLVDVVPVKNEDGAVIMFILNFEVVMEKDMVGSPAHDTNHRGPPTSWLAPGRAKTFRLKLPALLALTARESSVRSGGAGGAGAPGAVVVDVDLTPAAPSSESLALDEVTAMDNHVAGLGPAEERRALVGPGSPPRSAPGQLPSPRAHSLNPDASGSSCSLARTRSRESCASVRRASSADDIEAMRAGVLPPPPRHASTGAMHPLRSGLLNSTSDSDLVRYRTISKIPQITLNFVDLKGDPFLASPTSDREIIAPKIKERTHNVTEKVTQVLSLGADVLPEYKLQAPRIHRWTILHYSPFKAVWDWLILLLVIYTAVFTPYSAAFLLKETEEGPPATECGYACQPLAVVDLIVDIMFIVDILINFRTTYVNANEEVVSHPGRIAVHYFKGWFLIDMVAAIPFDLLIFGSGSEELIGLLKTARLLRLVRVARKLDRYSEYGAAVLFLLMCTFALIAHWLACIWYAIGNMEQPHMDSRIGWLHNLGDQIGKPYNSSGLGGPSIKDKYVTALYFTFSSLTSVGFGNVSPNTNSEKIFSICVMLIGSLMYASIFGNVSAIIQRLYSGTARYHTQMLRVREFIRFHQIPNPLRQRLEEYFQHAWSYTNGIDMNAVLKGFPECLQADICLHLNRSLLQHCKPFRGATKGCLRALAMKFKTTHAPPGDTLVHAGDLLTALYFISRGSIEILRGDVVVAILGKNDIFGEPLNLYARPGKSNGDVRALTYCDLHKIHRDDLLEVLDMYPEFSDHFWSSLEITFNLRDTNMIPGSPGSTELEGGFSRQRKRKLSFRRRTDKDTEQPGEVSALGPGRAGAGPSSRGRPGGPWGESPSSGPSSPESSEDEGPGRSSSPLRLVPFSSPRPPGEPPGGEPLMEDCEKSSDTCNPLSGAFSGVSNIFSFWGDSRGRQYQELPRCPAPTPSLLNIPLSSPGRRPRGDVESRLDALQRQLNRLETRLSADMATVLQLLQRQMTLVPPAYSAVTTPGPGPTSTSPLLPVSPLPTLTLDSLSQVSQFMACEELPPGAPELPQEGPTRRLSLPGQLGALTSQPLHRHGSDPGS

Row | SMILES | hERG current change (%, negative = inhibition) at 10uM [%]
1 | CC(C)COc1ccc(C(=O)OCC(=O)N(C)CC(=O)Nc2ccc(F)cc2)cc1 | 6.57
2 | COc1ccc(S(=O)(=O)N2CCN(C/C=C/c3ccccc3)CC2)cc1NC(C)=O | -77.9
3 | O=c1[nH]ccc2c(O)cccc12 | 20.1
4 | COC(=O)C(C)Sc1nc2c(c(=O)[nH]c(=O)n2C)n1CCC(C)C (centres unmarked) | -24.6
5 | O=C(Nc1cccc(C(=O)O)c1)/C(=C/c1ccc([N+](=O)[O-])cc1)NC(=O)c1ccccc1 | -5.36
6 | COc1ccc(-c2cc(=O)oc3cc(OCC(=O)N4C[C@H]5C[C@@H](C4)c4cccc(=O)n4C5)ccc23)cc1 | -53.5
7 | CCOc1ccc(OCC(=O)NCCc2nc3ccccc3[nH]2)cc1 | -34.6
8 | COc1ccc(-c2noc3c2-c2nc(-c4ccc(Cl)cc4)sc2CC3)cc1 | 9.5
9 | COc1ccccc1N1CCN(c2ncc(C(=O)N3CCN(c4cccc(Cl)c4)CC3)c3ccccc23)CC1 | -10.7
10 | O=C(NN=C1CCCCC1)Nc1ccccc1Cl | 3.82
11 | Cc1ccc2nc(/C(C#N)=C\c3ccc(Oc4ccc(C(F)(F)F)cc4[N+](=O)[O-])cc3)[nH]c2c1 | 20.8
12 | CSc1sc(C)cc1/C=N/O | 6.46
13 | CC1CCN(C(c2cc3cc4c(cc3[nH]c2=O)OCO4)c2nnnn2CC2CCCO2)CC1 (centres unmarked) | -3.99
14 | CCN(CC(=O)NCc1cccs1)C(=O)CCC(=O)c1ccc(F)cc1 | -49.7
15 | NC(=O)c1ccc(NC(=O)CCN2C(=O)c3ccccc3C2=O)cc1 | 16
16 | Cc1ccc(C(C)NC(=O)Cc2cccs2)cc1C (centres unmarked) | -44.2
17 | Cc1cc(=O)[nH]c2nnnn12 | 4.44
18 | O=C(O)C(=O)O.c1ccc(COc2cccc(CN3CCCCC3)c2)cc1 | -19.2
19 | COc1cccc(-c2nn(CCC#N)cc2C(=O)Nc2ccccc2Cl)c1 | 5.09
20 | COc1cccc(NC(=O)CN(C)CC(=O)Nc2ccc(C)c([N+](=O)[O-])c2)c1 | -15.8
21 | CCSc1ccccc1C(=O)N1CCN(c2ccccc2F)CC1 | 17.6

Row | SMILES | hERG current change (%, negative = inhibition) at 10uM [%]
22 | Cc1cccc(C)c1NC(=O)CN(c1ccccn1)S(=O)(=O)c1ccc(F)cc1 | 19.1
23 | O=C(Nc1ccccc1N1CCCC1)c1ccc(Br)o1 | -22.4
24 | Cc1ccc2c(CN3CCCCC3)cc(=O)oc2c1C | -1.49
25 | COc1ccc(Cl)cc1S(=O)(=O)N1CCCC(C(=O)N2CCCC2)C1 (centres unmarked) | -5.2
26 | CCOC(=O)/C=C1\SCC(=O)N1CC(=O)NC(c1ccccc1)c1ccccc1 | -52.2
27 | CCOc1ccc(/C=C/[N+](=O)[O-])c2ccccc12 | -8.67
28 | CN(C)C(=C(C#N)C#N)N1CCN(c2ccc(Cl)c(Cl)c2)CC1 | -63.2
29 | COc1ccc2c(=O)c3c(=O)n(Cc4ccco4)c(-c4ccc(C)cc4)nc3oc2c1 | -53.3
30 | CCc1nnc(NC(=O)CSc2nnc(-c3ccoc3C)n2-c2ccc(C)cc2)s1 | -26.4
31 | CSc1ccc(CNC(=O)C2Cc3cc(S(=O)(=O)N4CCCC4)ccc3N2C(C)=O)cc1 (centres unmarked) | -38.2
32 | O=C(NCC(=O)N1CCN(Cc2ccccc2)CC1)c1ccc(Cl)cc1 | -27.9
33 | COC(=O)Nc1nn(-c2ccc(C)cc2)c(=O)c(C#N)c1C | 11.2
34 | O=C(CCNC(=O)c1ccco1)Nc1ccc(SC(F)F)cc1 | -52.7
35 | COc1ccc(C)cc1NC(=O)CN1CCN(c2ccc(F)cc2)CC1 | -50.4
36 | CN(CC(=O)Nc1cc(S(=O)(=O)N2CCCC2)ccc1Cl)Cc1cccs1 | -16
37 | COc1cc(NS(=O)(=O)c2ccc(NC(=O)/C(=C\c3ccccc3OC)NC(=O)c3ccccc3)cc2)nc(OC)n1 | 26.5
38 | OCCN(Cc1ccccc1)Cc1ccc(Cl)cc1Cl | -14
39 | CCOC(=O)c1c(P(=O)(N2CCOCC2)N2CCOCC2)noc1N | -0.372
40 | CCOC(=O)N1CCC(N2Cc3cccc(C(=O)Nc4ccc(F)cc4)c3C2=O)CC1 | -55.3
41 | O=C1CSC(c2ccccn2)N1c1ccc(F)cc1F (centres unmarked) | -0.569
42 | COc1ccc(N2CCN(C(=S)NC(=O)c3cccs3)CC2)c([N+](=O)[O-])c1 | -47.8

Row | SMILES | hERG current change (%, negative = inhibition) at 10uM [%]
43 | CC1CCCCN1Cc1ccc(N)cc1 (centres unmarked) | 12.7
44 | Cc1cc(C)c(C(=O)N2CCCC(CNC(=O)C3(c4ccc(Cl)cc4)CC3)C2)c(=O)[nH]1 (centres unmarked) | 6.58
45 | COc1ccc(N(CC(O)Cn2c(C)nc3ccccc32)S(=O)(=O)c2ccc(C)cc2)cc1 (centres unmarked) | -11.5
46 | O=C(CSc1nc2c(c(C(F)(F)F)n1)CCc1ccccc1-2)NCc1ccco1 | 2.99
47 | CSCCC(NC(=O)c1cc(S(=O)(=O)N2CCOCC2)ccc1F)c1nc2ccccc2[nH]1 (centres unmarked) | -5.27
48 | COCCCNC(=O)COc1ccc(Br)cc1Cl | -7.88
49 | COc1cc(OC)nc(Oc2cc(/C=N/O)ccc2OC)n1 | 0.516
50 | CCCCn1c(=O)n(Cc2cccc(F)c2)c(=O)c2c1ncn2Cc1ccco1 | -14.7
51 | CS(=O)(=O)Nc1ccc(C(=O)Nc2ccc(S(=O)(=O)N3CCCC3)cc2)cc1 | -13.7
52 | CC(NC(=O)Cn1cnnn1)C12CC3CC(CC(C3)C1)C2 (centres unmarked) | 7.75
53 | Cc1cccc(OCCCOc2cccc3cccnc23)c1C | 10.4
54 | COc1cccc(C(=O)N2CCN(C(=O)Cc3ccccc3)CC2)c1.O=C(O)C(=O)O | -0.00122
55 | O=C(CN1CCN(C/C=C/c2ccccc2)CC1)NC(=O)NC1CCCCC1 | -74.8
56 | CCN(CC)CCNc1nc(-c2ccc(OC(F)F)cc2)c(C)s1 | -77.8
57 | O=[N+]([O-])/C(C(Cl)=C(Cl)Cl)=C(/Sc1ccccc1)N1CCCCC1 | 4.71
58 | O=C(Nc1ccc(Cl)cc1)N(Cc1cccnc1)Cc1ccco1 | -63.9
59 | CC(C)C(=O)N1N=C(c2ccc(NS(C)(=O)=O)cc2)CC1c1cccs1 (centres unmarked) | -68.7
60 | Cc1ccc(CNS(=O)(=O)c2cc3c4c(c2)CCN4C(=O)CC3)cc1 | -29.4
61 | CC(=NC1CC1)c1c(-c2ccccc2)[nH]n(-c2nc3ccccc3s2)c1=O | 9.63
62 | CCOc1ccccc1N1CCN(Cc2cccc(OC)c2O)CC1 | -25.8
